In the library only some 5.7% were active in any assay of this set; here they are far more common.
Myeloid diff 2 – myeloid differentiation induction. ER-HoxA9 myeloid progenitors, lysozyme-GFP differentiation, flow cytometry. calls only at 10 µM. hit rate 1% among 360,000. AID 624256;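 active means normalized GFP-positive differentiation at or above the plate's own cutoff, the solvent-only control mean plus 3 SD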;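 further: cells exposed to compound for four days before flow analysis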
rCAG binder – molecules binding r(CAG) RNA repeats; AID 651821; r(CAG) RNA repeat, TO-PRO-1 dye displacement fluorescence; inhibition, % at 3 µM; hit rate 1.3% among 370,000;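 active means inhibition above the plate cutoff, the mean of all test compounds on that plate plus 3 SD, cut at about 35% in these data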;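 further: 0% = DMSO alone and 100% = 100 µM mitoxantrone as full dye displacement; higher means more dye released from RNA so lower well fluorescence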
NR3A LBD binder – NR3A (human) ligand-binding domain modulation. NR3A LBD differential scanning fluorimetry, Tm shift; 0% = protein alone, 100% = glycine-bound protein. Tm shift relative to glycine control, % at 25 µM. hit rate 2.5% among 340,000. AID 1259313;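 active means melting temperature shift of at least 10% of the positive control shift, at one fixed dose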
MPTP inh – blocks calcium-induced mitochondrial swelling | isolated mouse mitochondria, Ca2+ swelling absorbance, 30 min | AID 602449 | hit rate 1.4% among 360,000 | inhibition, % at 10 µM;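 active means inhibition of 50% or more, scaled per plate between neutral and stimulator controls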;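 further: 0% = DMSO wells given calcium and 100% = 1 mM EGTA wells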
FAS-TE inh – blocks the thioesterase domain of human fatty acid synthase; P49327; recombinant FAS-TE, OMFH fluorogenic substrate, fluorescence endpoint; inhibition, % at 15 µM; hit rate 0.67% among 360,000; AID 602261;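 active means compounds whose normalised, plate-corrected inhibition of enzyme fluorescence in the single-dose primary screen is 50% or more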;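 further: 0% = DMSO with enzyme and 100% = substrate without enzyme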
* marks the source's active call; other numbers are inactive results; i = inactive; . = no result shown; + = active, no number.

SMILES	Myeloid diff 2	rCAG binder	NR3A LBD binder	MPTP inh	FAS-TE inh
Cc1cccc2c1N(C(=O)CN1C(=O)c3ccccc3C1=O)C(C)(C)c1ssc(=S)c1-2	i	6.7	-2.9	0.4	17.6
COc1ccc(S(=O)(=O)N2CCN(Cc3cccc(OC)c3)CC2)cc1	i	-5.3	-1.2	0.2	17.5
COc1ccc(C(=O)c2cc([N+](=O)[O-])ccc2N2CCOCC2)cc1	i	-1.7	-1.5	0.8	23.0
CCC(C)[C@H](NS(=O)(=O)c1ccc(C)cc1)C(=O)N1CCC(C(=O)N[C@@H](Cc2ccccc2)C(=O)O)CC1 (stereo not given in full)	i	13.9	13.4*	-1.5	-6.2
Cc1cc(NC(=O)c2cc(-c3ccc(C)c(C)c3)nc3ccccc23)no1	i	10.1	-6.5	1.1	22.5
Cc1ccc(OCCNC(=O)[C@@H](Cc2ccccc2)NC(=O)[C@H]2O[C@@H](n3ccc(=O)[nH]c3=O)[C@H](O)[C@@H]2O)cc1C	.	0.8	.	.	.
COc1ccccc1NC(=O)OC1CC2CC1[C@H]1CCCCN1[C@H]2C (stereo not given in full)	.	9.1	.	.	.
CC(C)[C@H](NS(=O)(=O)c1ccc(F)cc1F)C(=O)N1CCC[C@H]1C(=O)NCCc1ccccc1Cl	.	-1.9	.	.	.
Cn1c(=O)c2c(nc(N3CCc4ccccc4C3)n2Cc2ccc(Br)cc2)n(C)c1=O	i	1.1	10.9*	-0.9	7.1
Cc1ccc(NC(=O)c2cccc(S(=O)(=O)N3CCN(c4ccccc4)CC3)c2)nc1	i	-2.2	27.5*	2.1	27.9
CC(C)(C)OC(=O)N1CCN(Cc2ccc(F)c(B(O)O)c2)CC1	+	6.8	-0.3	1.1	0.4
COC(=O)[C@]12C[C@H](CC(=O)N3CCN(C(=O)c4ccco4)CC3)C(=O)N(Cc3ccco3)C1=C[C@H](C(C)C)O[C@@H]2C1CC1	.	4.0	.	.	.
Oc1ccc(C[C@H]2CNC(=S)N2CC2CCCN2C[C@H](Cc2ccc(O)cc2)N2C[C@H](Cc3ccccc3)N(CC3CCCCCC3)C2=S)cc1 (stereo not given in full)	i	18.7	19.9*	-0.1	-84.9
CC[C@H](NC(=O)[C@@H](Cc1ccccc1)NC(=O)[C@H]1O[C@@H](n2cnc3c(=O)[nH]c(N)nc32)[C@H](O)[C@@H]1O)c1ccccc1	.	6.4	.	.	.
CCn1c(=N)n(CC(O)c2ccco2)c2ccccc21 (stereo not given)	i	2.1	-1.4	-2.5	-5.8
Cc1cc2c(cc1S(=O)(=O)Nc1ccc(F)cc1)n(C)c(=O)c(=O)n2C	i	1.4	-0.8	-1.6	18.4
Cc1cc(=O)[nH]c(SCC(=O)Nc2cccc3ccccc23)c1C#N	i	.	0.7	41.2	-1.7
C=C1C(=O)[C@]23C[C@H]1CC[C@H]2[C@]1(C)[C@@H](O)CC[C@@](C)(C(=O)O)[C@H]1C[C@@H]3O	+	1.6	.	-1.0	-13.6
CCOc1ccccc1NC(=O)C1C(c2ccccc2)C1(Cl)Cl (stereo not given)	i	2.0	.	1.2	28.8
O=S1(=O)CC2c3ccc(F)cc3CN2CN1C1CCCC1 (stereo not given)	.	9.6	.	.	.
CC(=O)Nc1ccc(NC(=O)c2ccc(Cl)c(S(=O)(=O)N3CCc4ccccc43)c2)cc1	i	11.6	13.1*	-1.0	4.2
Cc1ccc(Cl)c(OC(=O)c2ccc(N3CCOCC3)c([N+](=O)[O-])c2)c1	i	0.5	22.1*	6.1	23.0
Cc1[nH]c2ccccc2c1/C=N/NC(=S)NC(C)C	+	11.3	-0.6	3.1	5.4
Clc1ccccc1N=Nc1ccccn1	i	-9.5	12.6*	-0.2	-10.0
CCN(CC)c1ccc(/C=c2\sc3nc4ccccc4n3c2=O)c(O)c1	+	10.1	1.0	4.2	-7.3
SMILES	Myeloid diff 2	rCAG binder	NR3A LBD binder	MPTP inh	FAS-TE inh
O=C(CSc1nnc(Nc2ccccc2)s1)Nc1ccc(S(=O)(=O)N2CCOCC2)cc1	i	15.4	17.9*	-5.4	5.8
C[C@@H]1[C@@H](O)C[C@@]2(CC(=O)c3ccccc3O2)O[C@H]1c1ccccc1	.	-0.5	.	.	.
Cc1ccc(NC(=O)C[n+]2ccccc2)cc1[N+](=O)[O-]	i	0.9	0.8	-0.6	-1.4
COC(=O)c1ccc(NC(=O)Nc2ccc(OC)c(OC)c2)cc1	i	0.0	20.6*	15.2	-3.5
CCOc1ccc(/C=C2/SC(=S)N(C(C(=O)O)c3ccccc3)C2=O)cc1OCC (stereo not given)	.	11.3	3.9	-5.7	-2.0
CCN(CC)c1ccc(/C=N/N2C(=O)c3ccccc3C2=O)c(O)c1	i	-3.4	23.6*	2.5	-9.9
COc1ccccc1NC(=O)c1ccc2[nH]c(C)c(C)c2c1	i	12.4	19.6*	1.1	7.7
CN(C)c1ccc(C(CNS(=O)(=O)c2ccc(F)cc2)c2c[nH]c3ccccc23)cc1 (stereo not given)	i	9.8	15.9*	5.8	18.5
CCOC(=O)c1sc2ccccc2c1OC(=O)c1ccccc1	i	-2.7	14.0*	-5.5	11.1
CN1CCN(C2CN(Cc3cn(Cc4ccc(F)cc4)nn3)S(=O)(=O)C2)CC1 (stereo not given)	i	0.1	.	-0.1	-11.8
Cc1ccc([C@H]2C(C(=O)O)=CC[C@@H](c3ccc(Cl)cc3)N2S(=O)(=O)c2ccccc2C)cc1	i	.	-4.4	1.5	0.2
CCOc1ccccc1-n1c(C)nc2cc(C(=O)O)ccc21	i	2.0	-0.6	-1.4	-3.0
Cc1ccc(NS(=O)(=O)c2ccc(OCC(=O)NCc3cccnc3)cc2)cc1	i	-1.8	-6.8	-0.5	-9.2
CCOc1ccc(-n2nnc3c(=O)n(CC(=O)N4CCCc5ccccc54)cnc32)cc1	i	0.3	14.8*	0.2	8.2
O=C(CNC(=O)c1ccccc1F)NNC(=O)c1ccccc1O	+	2.6	-3.3	0.8	-3.2
COC(=O)c1cnn(-c2ccccc2)c1/C=N/NC(=S)Nc1ccc(Cl)cc1	i	2.5	12.6*	11.8	4.0
COC(=O)[C@]12C[C@H](CC(=O)NCCC(C)C)C(=O)N(Cc3ccc4c(c3)OCO4)C1=C[C@H](COCc1ccccc1)O[C@@H]2C	.	4.2	.	.	.
CCc1cc(=O)n2c([nH]c3ccccc32)c1C#N	i	5.4	-2.0	-0.9	-5.3
COc1ccc2c(c1)c1nc3n(c(=O)c1n2CC(=O)Nc1ccccc1)CCCS3	i	5.0	0.9	0.6	-2.9
Nc1ccc2c(c1)Cc1cc(Cl)c(Cl)cc1-2	i	7.6	15.2*	3.0	10.3
C#CCOCCOCCOCCNc1nc(N2CCN(C(=O)CCCCCCCCCCNC(=O)[C@@H](CCSC)n3cc(CCO)nn3)CC2)nc(N2CCN(C(=O)CCCCCCCCCCNC(=O)[C@H]([C@@H](C)CC)n3cc(CCCCCN)nn3)CC2)n1	.	.	17.1*	.	.
NS(=O)(=O)c1ccc(Nc2nc(-c3ccc(F)cc3)cs2)cc1	i	25.0	25.4*	1.3	23.2
COc1ccc(/C=C/C(=O)NC(=S)Nc2ccccc2C(=O)NC2CCCCC2)cc1	.	-0.6	28.4*	1.2	-8.2
Cc1ccc(N2C3=C(C(=O)CC(C)(C)C3)C(c3cn(C)nc3C)C3=C2CC(C)(C)CC3=O)cc1	+	-0.7	-0.1	2.4	-17.1
CCOc1ccc(NC(=O)CCc2c(C)nn(-c3ccc(N4CCCCC4)nn3)c2C)cc1	i	-4.9	14.0*	-0.5	2.6
SMILES	Myeloid diff 2	rCAG binder	NR3A LBD binder	MPTP inh	FAS-TE inh
COC(=O)C1=C(C)N(C)C(=NCc2ccc3c(c2)OCO3)NC1c1ccc(Cl)cc1 (stereo not given)	.	11.7	.	.	.
CC1(c2ccc(OC(F)F)cc2)NC(=O)N(/N=C/c2c(O)ccc3ccccc23)C1=O (stereo not given)	i	4.4	12.4*	1.3	28.6
Nc1nonc1-n1nnc(C(=O)N/N=C/c2ccc3c(c2)OCO3)c1CSc1ccccc1	i	8.5	38.7*	-0.3	-3.0
Cc1nnc(SCC(=O)Nc2cc(S(=O)(=O)N3CCOCC3)ccc2C)s1	i	-1.2	-1.7	-0.6	-4.3
C=CCN(CC=C)c1nc2ccccc2nc1C(C#N)C(=O)OC(C)C (stereo not given)	+	-3.7	-5.2	4.8	-8.5
COc1ccccc1NC(=S)NC1CCCC1	i	-5.3	0.4	-1.0	-0.5

From PubChem BioAssay
